Experimental data: PubChem BioAssay AID1625 (Sanford-Burnham Center for Chemical Genomics, 2009)
In all, about 190,000 compounds went through this assay and about 570 (0.3%) were called active.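 Rule for the calls: active = z-score above 3 at 5 µM with at least 500 cells counted in the well; inconclusive = wells under 500 cells, flagged as cytotoxic or low count; inactive = the rest.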 Many of the other results were omitted from the sample, so actives are more common in it than they were.

Test: up-regulation of insulin promoter-GFP reporter – imaging, high-content screening, mouse beta cells (AID 1625);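 for cell count: total cells summed across four imaged fields per well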
Details: MIN6 insulin promoter-GFP reporter, at 5 µM; cell count: measured here: cytotoxicity, nuclei count; z-score: stronger effect = higher value

Compound	cell count	z-score
CCOC(=O)C1=C(CN2CCCCCC2)NC(=O)NC1c1cccc([N+](=O)[O-])c1 (stereo not given)	1200 cells	0.23 (inactive)
COc1ccc(-c2[nH]ncc2CN(Cc2nccn2C)C(C)C)cc1F	1490 cells	-1.07 (inactive)
NNC(=O)c1oc2nc(-c3ccccc3)cc(-c3ccco3)c2c1N	1010 cells	1.58 (inactive)
COc1ccc(F)cc1S(=O)(=O)N1CCCCC1	1090 cells	0.19 (inactive)
O=C1CCCC(O)=C1C=NCCc1ccccc1	1000 cells	3.02 (active)
CCc1cccc(CC)c1NC(=S)Nc1ccc2cn[nH]c2c1	1180 cells	-0.06 (inactive)
Cc1ccc(C(=O)N/C(=C/c2cccs2)C(=O)N2CCCCC2)cc1	1270 cells	0.22 (inactive)
CCCCOc1ccc(CON(C(C)=O)C(C)=O)cc1Cl	1140 cells	-0.26 (inactive)
O=C(CNC(=O)c1ccco1)OCC(=O)c1ccccc1	1220 cells	4.35 (active)
COc1ccc(-n2c(SCC(=O)OC(C)C)nnc2-c2ccccn2)cc1	1260 cells	0.29 (inactive)
COc1cccc(NCCC(=O)c2cccc([N+](=O)[O-])c2)c1	1430 cells	-0.59 (inactive)
CCc1nnc(NC(=O)CCC(=O)NCc2ccccc2OC)s1	1600 cells	4.05 (active)
Clc1ccc2nc(-c3ccccc3)nc(C(Cl)Cl)c2c1	892 cells	-0.12 (inactive)
CCN(CC(=O)Nc1cccc(S(N)(=O)=O)c1)Cc1nc2ccccc2c(=O)[nH]1	1090 cells	0.21 (inactive)
Cc1ccc(-n2c(Cc3cccs3)nnc2SCC(=O)OC(C)C)cc1	993 cells	3.05 (active)
O=C(NCCc1ccccn1)c1cccnc1Oc1ccc(Cl)cc1	1560 cells	-0.11 (inactive)
CC(C)NC(=O)/C(C#N)=C\c1ccc(N(C)C)c(Br)c1	1460 cells	0.33 (inactive)
O=C1N(c2ccccc2)C(=Nc2ccccc2)SC12CC2	1070 cells	-0.2 (inactive)
COc1ccc(Nc2cc(=O)n(-c3ccccc3)c3c2c(=O)n(C)c(=O)n3C)cc1	991 cells	0.04 (inactive)
C/C(=N\Nc1cccc(C(=O)O)c1)c1ccc2c(c1)Nc1ccccc1S2	1020 cells	-0.12 (inactive)
O=C(Cc1cccc2ccccc12)NCCC1=CCCCC1	1280 cells	-0.27 (inactive)
CCOc1ccc(NC(=S)N2CCCCCC2)cc1	1240 cells	-0.11 (inactive)

Compound	cell count	z-score
Cc1ccnc(NC(=O)CCCOc2ccccc2)c1	1410 cells	-0.12 (inactive)
O=C(Cc1cccs1)Nc1nnc(C2CC2)s1	1650 cells	1.57 (inactive)
CCc1cc(C(=O)OC)c(NC(=O)CC2Sc3ccc(C(F)(F)F)cc3NC2=O)s1 (stereo not given)	1330 cells	3.33 (active)
CCOCCCN(C(=O)Cn1nnc(-c2ccc(OC)c(OC)c2)n1)C(CC)C(=O)NC1CCCC1 (stereo not given)	1200 cells	1.26 (inactive)
CC1=C(C(N)=O)C(c2sccc2C)n2nnnc2N1 (stereo not given)	787 cells	1.11 (inactive)
Cc1nc(Cl)c(C#N)c2c1CCCC2	1110 cells	0.33 (inactive)
C1=C(N2CCOCC2)/C(=C/c2nc3ccccc3[nH]2)CC1	905 cells	3.43 (active)
CCOc1cccc(/C=C/c2ccc3ccccc3n2)c1OC(C)=O	1230 cells	-0.46 (inactive)
CCOc1ccc(C2C(C(=O)O)c3ccccc3C(=O)N2CCN2CCOCC2)cc1 (stereo not given)	1350 cells	4.94 (active)
Cc1ccc(OCC(=O)c2cc(C)n(Cc3ccco3)c2C)c([N+](=O)[O-])n1	717 cells	0.32 (inactive)
Cc1ccc(OCC(=O)Nc2nnc(-c3ccco3)s2)cc1	1050 cells	-0.23 (inactive)
CCOc1ccc(-n2cnc3c(=O)[nH]c(N)nc32)cc1	1510 cells	-0.16 (inactive)
C=CCC(Nc1ccccc1)c1cccc(OC)c1OC (stereo not given)	1080 cells	-0.62 (inactive)
CCOC(=O)C1CCN(C(=O)Nc2ccc(C)c(Cl)c2)CC1	1020 cells	-0.22 (inactive)
S=c1[nH]nc(-c2cccs2)n1/N=C/c1cn(-c2ccccc2)nc1-c1ccc(Cl)cc1	941 cells	-0.14 (inactive)
Cc1ccc(C(=O)NC(=S)Nc2ccc(N3CCOCC3)cc2)cc1	1440 cells	-0.06 (inactive)
CC(=O)N1N=C(c2ccncc2)OC1(Cc1ccccc1)Cc1ccccc1	1090 cells	0.04 (inactive)
CN1CCNC(=O)C1CC(=O)NCCC1=CCCCC1 (stereo not given)	1390 cells	3.77 (active)
O=C(NCCCN1CCCCCC1)C1CC(=O)N(C2CCCC2)C1 (stereo not given)	1560 cells	4.02 (active)
CC1(C)CC(=O)C(C=NCCC2=CCCCC2)=C(O)C1	1030 cells	0.42 (inactive)
CNC(=S)NNC(=O)c1cccn(Cc2ccccc2)c1=O	1390 cells	-0.17 (inactive)
O=C(CS(=O)(=O)Cc1ccccc1)NCC1CCCO1 (stereo not given)	1220 cells	-0.17 (inactive)

Compound	cell count	z-score
O=C1CCCCC1C(=O)c1ccccc1 (stereo not given)	991 cells	-0.12 (inactive)
O=C(NN1C(=O)C2C(C1=O)C1C=CC2C12CC2)c1ccccc1Cl (stereo not given)	1130 cells	-0.03 (inactive)
Cc1cc2nc3c(=O)n(Cc4ccccc4)c(=O)[nH]c3nc2cc1N	1490 cells	12.1 (active)
COc1ccc(OC)c(-c2c(=O)n(OCc3ccccc3Br)c3ccccc3[n+]2[O-])c1	1330 cells	-0.44 (inactive)
COc1ccc([N+](=O)[O-])cc1N(CC(O)CN(CC(C)C)CC(C)C)S(=O)(=O)c1ccc(C)cc1 (stereo not given)	984 cells	0.3 (inactive)
O=C(Nc1nnc(SCc2c(Cl)cccc2Cl)s1)c1cccc([N+](=O)[O-])c1	1070 cells	0.41 (inactive)
O=S(=O)(NC(=S)Nc1ccccc1)c1ccc(F)cc1	1080 cells	-0.63 (inactive)
Cc1cccc(C(=O)Nc2ccccc2C(=O)NCc2cccnc2)c1	1550 cells	0.35 (inactive)
O=C(Cc1nn[nH]n1)NCCC1=CCCCC1	1260 cells	-0.63 (inactive)
CCCN(c1ccc(C)cc1)c1nc(=O)c2cccnc2s1	1150 cells	0.79 (inactive)
Cc1ccc(CNC(=O)C2CC(=O)N(C3CCCCCCC3)C2)cc1 (stereo not given)	1550 cells	-0.31 (inactive)
CN1CCN(C(=O)/C(=C\c2cccs2)NC(=O)c2cccs2)CC1	1240 cells	6.06 (active)
O=C(COC(=O)/C=C/c1ccc2c(c1)OCO2)NC1CCS(=O)(=O)C1 (stereo not given)	933 cells	-0.06 (inactive)
CCOC(=O)C1=NN(c2ccc(Cl)cc2)/C(=C/C2=NCCc3cc(OC)c(OC)cc32)S1	1380 cells	0.35 (inactive)
C=CCNC(=S)N1CCN(CCN=Cc2c(C)[nH]n(-c3ccc([N+](=O)[O-])cc3)c2=O)CC1	1470 cells	1.08 (inactive)
COc1ccc(NC(=O)CCN2C(=O)/C(=C/c3ccc4c(c3)OCO4)SC2=S)cc1	965 cells	-0.34 (inactive)
O=C(NCCc1csc(-c2ccccc2)n1)c1ccccc1F	879 cells	4.15 (active)
Cc1ccc(Oc2nc(-c3ccccn3)nc3ccccc23)cc1	1010 cells	-0.89 (inactive)
CC(C)N1CCC(NC(=O)Nc2ccccc2)CC1	1410 cells	-0.24 (inactive)
CN1CCN(C(=O)/C(=C\c2ccc3c(c2)OCO3)NC(=O)c2cccs2)CC1	1300 cells	0.04 (inactive)
CCc1nnc(NC(=O)Cc2cccs2)s1	1560 cells	0.7 (inactive)
Cc1ccc(-n2[nH]c(C)c(/C=N/NC(=O)c3cccc([N+](=O)[O-])c3)c2=O)cc1C	1370 cells	0.35 (inactive)

Compound	cell count	z-score
Cc1ccc(SC(C)C(=O)NCc2ccc(F)cc2)cc1 (stereo not given)	1600 cells	0.03 (inactive)
O=C(CNC(=O)c1ccccc1)NCC(=O)OCC(=O)c1ccccc1	1240 cells	-0.32 (inactive)
O=C(O)CC1=C(Nc2ccccc2)C(=O)N(c2ccccc2)C1c1ccc(Cl)cc1 (stereo not given)	1370 cells	-0.28 (inactive)
O=C(NCc1ccc(F)cc1)C1CCC(CNc2c(N3CCOCC3)c(=O)c2=O)CC1 (stereo not given)	1000 cells	-0.88 (inactive)
Cc1nn(-c2ccccc2)c(Cl)c1C(=O)Nc1ccccc1	1480 cells	-0.05 (inactive)
CCN(CC)CCNCC(=O)Nc1ccc(Oc2ccccc2)cc1	919 cells	-0.39 (inactive)
COC(=O)c1scc(S(=O)(=O)C(C)(C)C)c1-n1cccc1	1430 cells	0.89 (inactive)
S=C(NCCc1ccccc1)N1CCn2cccc2C1c1ccncc1 (stereo not given)	1320 cells	0.43 (inactive)
COc1ccccc1N1CCN(C(=O)CSc2ncnc3c2cnn3-c2ccc(C)c(C)c2)CC1	959 cells	-0.23 (inactive)
COc1ccc(-c2nc(CCNC(=O)c3ccc(Br)o3)cs2)cc1	1790 cells	-0.21 (inactive)
CC(C)CCN1CCN(C/C=C/c2ccco2)CC1CCO (stereo not given)	1410 cells	1.56 (inactive)
CCOC(=O)C1CCN(C(=O)Nc2cccc(OC)c2)CC1	1010 cells	-0.44 (inactive)
Nc1nnc(SCn2nnc3ccccc3c2=O)s1	1620 cells	0.07 (inactive)
COc1ccc(-c2nnn(CC(=O)N(CCO)C(C(=O)NC3CCCC3)c3ccc(F)cc3)n2)cc1 (stereo not given)	941 cells	3.28 (active)
O=C(Nc1ccc2c(c1)OCCO2)C1CCCN(c2ncccn2)C1 (stereo not given)	1560 cells	-0.18 (inactive)
CCCCN(CCCC)CC(O)Cn1c2ccccc2c(=O)c2ccccc21 (stereo not given)	1110 cells	-0.27 (inactive)
COC(=O)c1cc(C)sc1NC(=O)CC1Nc2ccccc2NC1=O (stereo not given)	1110 cells	2.17 (inactive)
CN1CCN(c2ccc(S(=O)(=O)N3CCOCC3)cc2NC(=O)CCc2ccccc2)CC1	1040 cells	0.32 (inactive)
CC1CCN(c2ccc([N+](=O)[O-])cc2C(N)=O)CC1	1470 cells	0.15 (inactive)
